We go through 57 compounds from PubChem BioAssay AID1259313 (Sanford-Burnham Center for Chemical Genomics, 2017).

Among all 340,000 compounds or so, about 8,500 (2.5%) were called active. This is one part of a sample in which actives are shown more often than they occur.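 How the source made its calls: active means melting temperature shift of at least 10% of the positive control shift, at one fixed dose; inactive means the rest.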

The test system of this assay is Glutamate receptor ionotropic, NMDA 3A (GRIN3A) ligand-binding domain. The assay is described as follows: binders of NR3A ligand-binding domain, primary screen, biophysical, differential scanning fluorimetry, uHTS (AID 1259313). To be noted: NR3A LBD differential scanning fluorimetry, at 25 µM, hits give high values, 0% = protein alone, 100% = glycine-bound protein. A general note: In DSF a fluorescence change marks the thermal transition of the protein.
Take `C#CCOCCOCCOCCNc1nc(N2CCN(C(=O)[C@H](CCC(=O)O)n3cc(CN)nn3)CC2)nc(N2CCN(C(=O)[C@H](CCC(=O)O)n3cc(CN)nn3)CC2)n1`: the Tm shift relative to glycine control is 1.02% (inactive).
With `O=[N+]([O-])c1ccc(N/N=C/c2ccccc2)cc1` the figure was 29.2% (active); with `CCN(CC(=O)Nc1c(F)cccc1F)C(=O)CN1c2cccc3cccc(c23)S1(=O)=O`, -0.42% (inactive); with `N#CC1=C(N)Oc2cc(N)ccc2C1c1ccccc1` (configuration not stated), -2.17% (inactive).
Next, `CN(C)CCNc1ccc(-c2n[nH]c(=O)c3ccccc23)cc1[N+](=O)[O-]`: -4.51% (inactive).
With `CC(=O)c1cccc(NC(=S)N2CCN(S(C)(=O)=O)CC2)c1` the figure was -1.28% (inactive); with `CCCOc1ccc(Cl)cc1Nc1nc(NCCO)nc(N2CCCC2)n1`, 1.78% (inactive).
In the case of `O=C(O)CC/C(=C\c1cc2c(cc1Br)OCO2)c1nc2ccccc2s1`, the Tm shift relative to glycine control is -1.28% (inactive).
With `Cc1ccc(NC(=O)O/N=C/c2cccc([N+](=O)[O-])c2)cc1` the figure was 15.8% (active); with `COc1ccc(/C(C)=N/NC(=O)c2ccc3nc[nH]c3c2)cc1`, -1.41% (inactive).
With `CSCCC(NC(=O)c1ccccc1)C(=O)N1CCCCCCC1` (configuration not stated) the figure was 0.17% (inactive).
Next, `CCOc1ccc(N/C(N)=N/c2nc(C)c(C)c(=O)[nH]2)cc1`: 2.12% (inactive).
Consider `NC(=O)C(Cc1ccccc1)NC(=O)C12CC3CC(CC(C3)C1)C2` (configuration not stated), for which the Tm shift relative to glycine control is 1.38% (inactive).
Consider `CCCCCc1nnc(NC(=O)c2ccc(=O)n(C)n2)s1`, for which the Tm shift relative to glycine control is -0.62% (inactive).
For the compound `O=C(COC(=O)c1ccc2ncsc2c1)Nc1ccc(Cl)cc1`, the Tm shift relative to glycine control is -0.85% (inactive).
Consider `Oc1ccccc1C1=NN(c2ccccc2)C(c2ccccc2)C1` (configuration not stated), for which the Tm shift relative to glycine control was 11.9% (active).
With `CCOC(=O)N1CCN(C(=O)CN(C2CCCCC2)S(C)(=O)=O)CC1` the figure was -2.35% (inactive).
With `CCCCN1C(N)=NC[C@@H]1CC1CCCCC1` the figure was -3.87% (inactive).
With `Cc1ccsc1C1C(C#N)=C(N)OC2=C1C(=O)CC(C)(C)C2` (configuration not stated) the figure was -2.21% (inactive); with `COc1ccc(CCNC(=O)Cc2ccc(C)cc2)cc1OC`, -3.8% (inactive); with `Cc1cc([N+](=O)[O-])ccc1NC1CCCC1`, 12.8% (active).
`O=C(COc1nsnc1N1CCOCC1)Nc1ccccc1Cl`: the Tm shift relative to glycine control was 1.49% (inactive).
As to `Cc1ccc(C)c(NC(=O)COC(=O)c2nn(C)c(=O)c3ccccc23)c1`, the Tm shift relative to glycine control was 0.34% (inactive).
Next, `COc1ccc(/C=N/NC(=O)c2ccncc2)cc1CN1CCCc2ccccc21`: -8.86% (inactive).
Take `COc1ccc(/C(C)=N\NC(=O)c2ccc(-c3ccccc3)cc2)c(F)c1`: the Tm shift relative to glycine control was 19.6% (active).
For the compound `CCOC(=O)N1CCN(S(=O)(=O)c2ccc(C(=O)Nc3ccc(F)cc3F)cc2)CC1`, the Tm shift relative to glycine control is -2.71% (inactive).
With `Cc1[nH]nc(-c2ccc(OCc3cnn(-c4ccccc4)c3)cc2O)c1Oc1ccc(Cl)cc1` the figure was 22.7% (active); with `NS(=O)(=O)c1ccc(N=Nc2c(O)[nH]c3ccc(Br)cc23)cc1`, 23.4% (active).
Regarding `O=C(CCN1CCCCC1)N=Nc1c(O)[nH]c2ccccc12`, the Tm shift relative to glycine control is -1% (inactive).
Next, `CC(=O)Nc1ccc(S(=O)(=O)NC(C)C(=O)OCCOc2ccc(F)cc2)cc1` (configuration not stated): 22.1% (active); `CN(C)/C=C(/C(=O)c1ccccc1)S(=O)(=O)c1ccc(Cl)cc1`: -1.01% (inactive); `Cc1cc(C)c2c(-n3cccc3)c(NC(=O)OCc3ccccc3)sc2n1`: 0.08% (inactive).
Next, `COc1ccccc1N(CC(=O)Nc1c(C)n(C)n(-c2ccccc2)c1=O)S(=O)(=O)c1ccccc1`: -1.61% (inactive).
Take `CCCC1(C(=O)OCC)NC(c2ccc(N(C)C)cc2)C2C(=O)N(c3ccc4c(c3)OCCO4)C(=O)C21` (configuration not stated): the Tm shift relative to glycine control was 17% (active).
As for `N#CC1=C(N)Oc2cc(O)ccc2C1C1CCCCC1` (configuration not stated), the Tm shift relative to glycine control was 12% (active).
With `CCOC(=O)Cc1ncccc1C(=O)Nc1ccc(OC)cc1` the figure was -0.6% (inactive).
With `COc1ccc(C(=O)NNS(=O)(=O)c2ccc(C)cc2)cc1` the figure was 9.89% (inactive); with `CC(C)OC(=O)c1ccc(NCc2cc(O)ccc2O)cc1Cl`, -1.69% (inactive).
On to `CCC/C(O)=C1\C(=O)CC(C)(C)CC1=Nc1ccccc1OC`, for which the Tm shift relative to glycine control was -0.4% (inactive).
Turning to `CCOc1cc(/C=N/O)ccc1OCc1ccccc1F`, the Tm shift relative to glycine control was -0.35% (inactive).
For the compound `S=c1[nH]nc(-c2cccs2)n1/N=C/c1cccs1`, the Tm shift relative to glycine control is 0.68% (inactive).
Take `CC1=CC(=C(C#N)c2nc3ccccc3s2)C=C(C)N1c1ccc(F)cc1F`: the Tm shift relative to glycine control is -4.96% (inactive).
Next, `O=C(Nc1nnc(SCc2c(Cl)cccc2Cl)s1)C1CCCO1` (configuration not stated): 1.89% (inactive); `CCC(C)NC(=O)C1c2ccccc2C(=O)N1Cc1ccccc1` (configuration not stated): 0.89% (inactive).
As for `COc1ccc(CN2CCN(Cc3ccc(OC)c(OC)c3OC)CC2)cc1`, the Tm shift relative to glycine control was -0.74% (inactive).
For the compound `COc1ccccc1C(=O)NC(=S)Nc1ccccc1N1CCCCC1`, the Tm shift relative to glycine control was -4.34% (inactive).
With `Cc1sc(NC(=O)c2ccc3ncsc3c2)c(C(N)=O)c1C` the figure was 28.4% (active); with `Oc1ccc2nc(Cc3ccccc3)[nH]c2c1`, -5.45% (inactive).
As for `CSc1ncccc1C(=O)Nc1cccc(S(=O)(=O)N2CCOCC2)c1`, the Tm shift relative to glycine control is 2.41% (inactive).
Next, `CCCc1cc(C(=O)Nc2ccc(Cl)cn2)cs1`: 0.69% (inactive); `CC(=O)N(Cc1cccs1)C1CCOC(C)(C)C1` (configuration not stated): -1.65% (inactive).
As to `O=[N+]([O-])c1ccc(N=NNc2ccc([N+](=O)[O-])cc2)cc1`, the Tm shift relative to glycine control was 4.69% (inactive).
With `COCCNC(=O)Cn1cc2c(n1)CCCCC2` the figure was -0.96% (inactive); with `O=C(c1ccc(OC2CCN(Cc3ccccn3)CC2)cc1)N1CCCCCC1`, 0.85% (inactive).
With `COc1ccc(NC(=O)Cn2nnc(C(=O)NCCc3ccc(OC)c(OC)c3)c2N)cc1` the figure was -0.6% (inactive); with `N#CCC(=O)N/N=C/c1ccc(SCC(=O)Nc2ccccc2)o1`, 12.7% (active).
With `O=C(CSc1ncn[nH]1)Nc1nc(-c2cccc([N+](=O)[O-])c2)cs1` the figure was -2.42% (inactive).
